Results on 40 molecules are retold here after the supplement of paper PMC10042075.

“And” between values parts separate entries of the source, which are not always exact repeats. Equal entries are not always repeated. Structures can show the parent of a compound that is named as a salt. ± gives the standard deviation of the averaged measurements.

This test has as its system LASCPC-01. The test is described as follows: cell viability relative to DMSO control (fraction); higher = less growth inhibition (more viable cells). As to conditions: 2 µM; 72 h. As for the experimental part: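 High-throughput single-dose screen in the LASCPC-01 NEPC cell line in 384-well plates. Cells were treated with each compound at 2 µM for 72 h, and viability was read by CellTiter-Glo luminescence. Values are normalised to the DMSO control (compound/DMSO) from three replicates; only the 5-HT-related subset of the 7315-compound library is given.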
In turn, `Fc1ccc2c(CCNCc3cccc(OCC(F)(F)C(F)F)c3)c[nH]c2c1` [idalopirdine] returned a cell viability of 0.923.
In turn, `CN1CC2c3ccccc3Oc3ccc(Cl)cc3C2C1` (stereo not given) [Asenapine Maleate] had a cell viability of 1.1.
Under `CN1CCN(c2nc3cc(C(F)(F)F)ccc3n3cccc23)CC1` stands 0.521.
With `CNCC[C@H](Oc1cccc2ccccc12)c1cccs1` [Duloxetine HCl] the figure was 1.13; with `NCCCCCNCC12CC3CC(CC(C3)C1)C2` [IEM 1754 dihydrobroMide], 0.808.
Molecule `O=C1c2cccc3c2[C@H](CCC3)CN1[C@@H]1CN2CCC1CC2` [Palonosetron hydrochloride] had a cell viability of 0.935.
In turn, `O=C1CC2(CCCC2)CC(=O)N1CCCCN1CCN(c2ncccn2)CC1` [Buspirone hydrochloride] returned a cell viability of 1.08.
`Nc1ccc2c(C(F)(F)F)cc(=O)oc2c1` [7-Amino-4-(trifluoromethyl)coumarin] registered a cell viability of 0.894.
Under `CSc1ccc2c(c1)C(N1CCN(C)CC1)Cc1ccccc1S2` (stereo not given) [Methiothepin mesylate] stands 1.03; under `NC(N)=NC(N)=Nc1ccccc1` [1-Phenylbiguanide], 0.991.
Under `CN(C)[C@@H](CCOc1cccc2ccccc12)c1ccccc1` [Dapoxetine HCl] stands 1.03; under `Cc1ccc(Sc2ccccc2N2CCNCC2)c(C)c1` [Vortioxetine], 0.666; under `Fc1ccc([C@@H]2CCNC[C@H]2COc2ccc3c(c2)OCO3)cc1` [Paroxetine hydrochloride hemihydrate (MW = 374.83)], 1.09.
With `Cc1[nH]cnc1CN1CCc2c(c3ccccc3n2C)C1=O` [Alosetron hydrochloride] the figure was 1.11; with `COc1ccc2cc(Br)ccc2c1` [2-Bromo-6-methoxynaphthalene], 0.899; with `O=c1n(CCCN2CCN(c3cccc(Cl)c3)CC2)nc2ccccn12` [Trazodone hydrochloride], 1.04.
For `CN1CCC[C@@H]1Cc1c[nH]c2ccc(CCS(=O)(=O)c3ccccc3)cc12` [Eletriptan hydrobromide], the cell viability was determined as 1.21.
With `CCN(CC)CCOC(=O)C(Cc1cccc2ccccc12)CC1CCCO1` (stereo not given) [Nafronyl oxalate] the figure was 1.07.
On to `O=C(CCCCCN1CCN(c2ccccc2-c2ccccc2)CC1)NC1CCCc2ccccc21` (stereo not given) [LP 12 hydrochloride hydrate], for which the cell viability came to 0.972.
With `COc1cc2c(cc1OC)[C@@H]1Cc3ccc(OC)c(OC)c3CN1CC2` [Rotundine] the figure was 1.05; with `CNCCC(Oc1ccc(C(F)(F)F)cc1)c1ccccc1` (stereo not given) [Fluoxetine], 0.892 ± 0.41; with `CN(C)CCCC1(c2ccc(F)cc2)OCc2cc(C#N)ccc21` (stereo not given) [Citalopram hydrobromide], 1.06.
Under `O=C1NCCN1CCN1CCC(c2cn(-c3ccc(F)cc3)c3ccc(Cl)cc23)CC1` [Sertindole] stands 0.499; under `CNS(=O)(=O)Cc1ccc2[nH]cc(CCN(C)C)c2c1` [Sumatriptan Succinate], 0.971; under `Cc1nc2ccccn2c(=O)c1CCN1CCC(C(=O)c2ccc(F)cc2)CC1` [Pirenperone], 0.645.
With `COc1ccccc1N1CCN(CCCNc2cc(=O)n(C)c(=O)n2C)CC1` [Urapidil HCl] the figure was 0.425.
On to `CN(C)CCCc1cc(C(=O)Nc2ccc(-c3ccncc3)cc2)ccc1O`, for which the cell viability is 0.993.
With `COc1ccccc1N1CCN(CCN(C(=O)C2CCCCC2)c2ccccn2)CC1` the figure was 0.987 and 1.03; with `O=c1ccc2ccc(OCCCCN3CCN(c4cccc5sccc45)CC3)cc2[nH]1` [Brexpiprazole], 1.01; with `Fc1ccc([C@@H]2CCNC[C@H]2COc2ccc3c(c2)OCO3)cc1` [Paroxetine HCl], 1.02.
`CN(C)CCC=C1c2ccccc2C=Cc2ccccc21` [Cyclobenzaprine hydrochloride] yielded a cell viability of 0.947.
Under `CC1(C)C(=O)N(CCN2CCC(C(=O)c3ccc(F)cc3)CC2)c2ccccc21` [LY-310,762 hydrochloride] stands 0.89.
Consider `O=C(O[C@@H]1C[C@@H]2C[C@H]3C[C@H](C1)N2CC3=O)c1c[nH]c2ccccc12` [Dolasetron mesylate hydrate], for which the cell viability worked out at 1.07.
Under `Cc1cc(-c2ccccc2)nnc1NCCN1CCOCC1` [Minaprine dihydrochloride] stands 1.
Under `N[C@@H](Cc1c[nH]c2ccccc12)C(=O)O` [L-Tryptophan] stands 0.904.
`CC1(C)C(=O)N(CCN2CCC(C(=O)c3ccc(F)cc3)CC2)c2ccccc21` displayed a cell viability of 0.991.
With `CN1[C@@H]2CC[C@H]1CC(OC(=O)c1c[nH]c3ccccc13)C2` (stereo not given in full) [3-Tropanyl-indole-3-carboxylate hydrochloride] the figure was 1.04.
With `CC(CN(C)C)CN1c2ccccc2CCc2ccccc21` (stereo not given) [Trimipramine maleate] the figure was 1.01; with `CN(C)CC(c1ccc(O)cc1)C1(O)CCCCC1` (stereo not given) [Desvenlafaxine], 1; with `Cc1cc2c(cc1Cl)N(C(=O)Nc1cccc3ncccc13)CC2`, 0.693.
